From the supplement of paper PMC9262897, “Low-cost anti-mycobacterial drug discovery using engineered E. coli” (Nature Communications, 2022)
Counter-ions that a name gives are not always drawn. ± gives the standard deviation of the averaged measurements.

What follows are molecules tested on E. coli TESEC Alr+ wild-type control (assay: growth (OD600 after 10 h); higher = more growth (less inhibition)). Conditions: compound 0.1 mM; raw OD600 reference: median of DMSO wells 0.49, cell-free background 0.052.
Method: (§1)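 TESEC Mtb Alr E. coli (ΔaraC ΔtolC ΔentC Δalr ΔdadX, arabinose-inducible Mtb Alr) or the Alr+ wild-type control strain, grown in defined M9-fructose medium without D-alanine in 96-well plates with Prestwick library compounds at 0.1 mM and 1% DMSO. Low Alr induction is 0.1 µM arabinose and high induction is 10 mM arabinose.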

| SMILES | growth |
| --- | --- |
| Cc1cc(N)c2ccccc2[n+]1CCCCCCCCCC[n+]1c(C)cc(N)c2ccccc21 [Dequalinium dichloride] | 0.0513 ± 0.0018 |
| Clc1ccc(Nc2nnc(Cc3ccncc3)c3ccccc23)cc1 [Vatalanib] | 0.514 ± 0.0082 |
| NNc1nncc2ccccc12 [Hydralazine hydrochloride] | 0.448 ± 0.049 |
| NC(Cc1cc(I)c(Oc2cc(I)c(O)c(I)c2)c(I)c1)C(=O)O (centres undefined) [Thyroxine (L)] | 0.469 ± 0.018 |
| Cc1onc(-c2c(F)cccc2Cl)c1C(=O)N[C@@H]1C(=O)N2[C@@H]1SC(C)(C)[C@@H]2C(=O)O [Flucloxacillin sodium] | 0.496 ± 0.053 |
| C[C@H](N[C@@H](CCc1ccccc1)C(=O)O)C(=O)N1CCC[C@H]1C(=O)O [Enalaprilat dihydrate] | 0.638 ± 0.025 |
| COCCOC(=O)C1=C(C)NC(C)=C(C(=O)OC/C=C/c2ccccc2)C1c1cccc([N+](=O)[O-])c1 (centres undefined) [Cilnidipine] | 0.518 ± 0.028 |
| CCCNCC(O)COc1ccccc1C(=O)CCc1ccccc1 (centres undefined) [Propafenone hydrochloride] | 0.452 ± 0.022 |
| Cn1nnc2c(C(N)=O)ncn2c1=O [Temozolomide] | 0.539 ± 0.076 |
| CCc1nn(CCCN2CCN(c3cccc(Cl)c3)CC2)c(=O)n1CCOc1ccccc1 [Nefazodone HCl] | 0.0504 ± 0.00067 |
| CC(=O)OCC(=O)[C@@]12OC3(CCCC3)O[C@@H]1C[C@H]1[C@@H]3CCC4=CC(=O)C=C[C@]4(C)[C@@]3(F)[C@@H](O)C[C@@]12C [Amcinonide] | 0.462 ± 0.024 |
| COc1ccccc1O [Guaiacol] | 0.558 ± 0.079 |
| C(=C\c1ccccc1)/CN1CCN(C(c2ccccc2)c2ccccc2)CC1 [Cinnarizine] | 0.539 ± 0.055 |
| CCN(CC)C(C)CN1c2ccccc2Sc2ccccc21 (centres undefined) [Ethopropazine hydrochloride] | 0.469 ± 0.026 |
| CC(CCc1ccccc1)NCC(O)c1ccc(O)c(C(N)=O)c1 (centres undefined) [Labetalol hydrochloride] | 0.467 ± 0.024 |
| CN(Cc1cnc2nc(N)nc(N)c2n1)c1ccc(C(=O)N[C@@H](CCC(=O)O)C(=O)O)cc1 [Methotrexate] | 0.102 ± 0.0015 |
| NS(=O)(=O)c1cc2c(cc1Cl)NC(CC1CCCC1)NS2(=O)=O (centres undefined) [Cyclopenthiazide] | 0.513 ± 0.035 |
| CC1(C)NC(=O)N(c2ccc([N+](=O)[O-])c(C(F)(F)F)c2)C1=O [Nilutamide] | 0.552 ± 0.064 |
| CC(=O)O[C@H]1C[C@@H]2CC[C@@H]3[C@H](CC[C@@]4(C)[C@H]3C[C@H]([N+]3(C)CCCCC3)[C@@H]4OC(C)=O)[C@@]2(C)C[C@@H]1N1CCCCC1 [Vecuronium bromide] | 0.23 ± 0.013 |
| Clc1ccc(C(Cn2ccnc2)OCc2csc3c(Cl)cccc23)c(Cl)c1 (centres undefined) [Sertaconazole nitrate] | 0.129 ± 0.036 |
| Cn1c(=O)c2c(ncn2C)n(C)c1=O [Caffeine] | 0.617 ± 0.065 |
| C[N+]1(C)CCC(OC(=O)C(O)(c2ccccc2)C2CCCC2)C1 (centres undefined) [Glycopyrrolate] | 0.575 ± 0.12 |
| Clc1cccc(Cl)c1NC1=NCCN1 [Clonidine hydrochloride] | 0.462 ± 0.014 |
| Cc1cc(O)c(C(=O)N[C@@H](C(=O)N[C@@H]2C(=O)N3C(C(=O)O)=C(CSc4nnnn4C)CS[C@H]23)c2ccc(O)cc2)cn1 [Cefpiramide] | 0.584 ± 0.046 |
| C#C[C@]1(O)CC[C@H]2[C@@H]3CCC4=C(CCC(=O)C4)[C@H]3CC[C@@]21C [Norethynodrel] | 0.355 ± 0.005 |
| Nc1ccc(O)c(C(=O)O)c1 [Mesalamine] | 0.554 ± 0.11 |
| CSc1ccc2c(c1)C(N1CCN(C)CC1)Cc1ccccc1S2 (centres undefined) [Methiothepin maleate] | 0.04833 ± 0.00021 |
| N[C@@H]1CONC1=O [D-cycloserine] | 0.399 ± 0.14 |
| CC(C)OC(=O)CCC/C=C\C[C@@H]1[C@@H](CC[C@@H](O)CCc2ccccc2)[C@H](O)C[C@@H]1O [Latanoprost] | 0.195 ± 0.059 |
| CC(NCCc1ccc(O)cc1)C(O)c1ccc(O)cc1 (centres undefined) [Ritodrine hydrochloride] | 0.56 ± 0.074 |

The molecules below were run on E. coli TESEC Mtb Alr in the same assay as above. Conditions: arabinose 100 nM; compound 0.1 mM; raw OD600 reference: median of DMSO wells 0.413, cell-free background 0.052.
Method: as §1

| SMILES | growth |
| --- | --- |
| CN(C)CCc1c[nH]c2ccc(Cn3cncn3)cc12 [Rizatriptan benzoate] | 0.408 ± 0.012 |
| COc1ccc(CCN(C)CCCC(C#N)(c2ccc(OC)c(OC)c2)C(C)C)cc1OC (centres undefined) [Verapamil hydrochloride] | 0.409 ± 0.005 |
| CC1=C(/C=C/C(C)=C/C=C/C(C)=C\C(=O)O)C(C)(C)CCC1 [Isotretinoin] | 0.438 ± 0.0094 |
| CCCOc1cc(N)ccc1C(=O)OCCN(CC)CC [Propoxycaine hydrochloride] | 0.41 ± 0.0052 |
| CO/N=C(\C(=O)N[C@@H]1C(=O)N2C(C(=O)O)=C(COC(C)=O)CS[C@H]12)c1csc(N)n1 [Cefotaxime sodium salt] | 0.0466 ± 0.0015 |
| Clc1ccc(Cn2c(CN3CCCC3)nc3ccccc32)cc1 [Clemizole hydrochloride] | 0.406 ± 0.011 |
| COc1ccccc1N1CCN(CCCCNC(=O)c2ccc3ccccc3c2)CC1 | 0.398 ± 0.0097 |
| CC[C@H](c1ccc(O)cc1)[C@@H](CC)c1ccc(O)cc1 [Hexestrol] | 0.0666 ± 0.025 |
| Cc1cc(N)c2ccccc2[n+]1CCCCCCCCCC[n+]1c(C)cc(N)c2ccccc21 [Dequalinium dichloride] | 0.0979 ± 0.005 |
| Clc1ccc(Nc2nnc(Cc3ccncc3)c3ccccc23)cc1 [Vatalanib] | 0.303 ± 0.17 |
| NNc1nncc2ccccc12 [Hydralazine hydrochloride] | 0.404 ± 0.0077 |
| NC(Cc1cc(I)c(Oc2cc(I)c(O)c(I)c2)c(I)c1)C(=O)O (centres undefined) [Thyroxine (L)] | 0.369 ± 0.034 |
| Cc1onc(-c2c(F)cccc2Cl)c1C(=O)N[C@@H]1C(=O)N2[C@@H]1SC(C)(C)[C@@H]2C(=O)O [Flucloxacillin sodium] | 0.412 ± 0.015 |
| C[C@H](N[C@@H](CCc1ccccc1)C(=O)O)C(=O)N1CCC[C@H]1C(=O)O [Enalaprilat dihydrate] | 0.411 ± 0.011 |
| COCCOC(=O)C1=C(C)NC(C)=C(C(=O)OC/C=C/c2ccccc2)C1c1cccc([N+](=O)[O-])c1 (centres undefined) [Cilnidipine] | 0.457 ± 0.0093 |
| CCCNCC(O)COc1ccccc1C(=O)CCc1ccccc1 (centres undefined) [Propafenone hydrochloride] | 0.412 ± 0.009 |
| Cn1nnc2c(C(N)=O)ncn2c1=O [Temozolomide] | 0.423 ± 0.011 |
| CCc1nn(CCCN2CCN(c3cccc(Cl)c3)CC2)c(=O)n1CCOc1ccccc1 [Nefazodone HCl] | 0.29 ± 0.2 |
| CC(=O)OCC(=O)[C@@]12OC3(CCCC3)O[C@@H]1C[C@H]1[C@@H]3CCC4=CC(=O)C=C[C@]4(C)[C@@]3(F)[C@@H](O)C[C@@]12C [Amcinonide] | 0.4092 ± 0.0021 |
| COc1ccccc1O [Guaiacol] | 0.407 ± 0.016 |

| SMILES | growth |
| --- | --- |
| C(=C\c1ccccc1)/CN1CCN(C(c2ccccc2)c2ccccc2)CC1 [Cinnarizine] | 0.431 ± 0.0055 |
| CCN(CC)C(C)CN1c2ccccc2Sc2ccccc21 (centres undefined) [Ethopropazine hydrochloride] | 0.413 ± 0.0094 |
| CC(CCc1ccccc1)NCC(O)c1ccc(O)c(C(N)=O)c1 (centres undefined) [Labetalol hydrochloride] | 0.413 ± 0.0048 |
| CN(Cc1cnc2nc(N)nc(N)c2n1)c1ccc(C(=O)N[C@@H](CCC(=O)O)C(=O)O)cc1 [Methotrexate] | 0.277 ± 0.14 |
| NS(=O)(=O)c1cc2c(cc1Cl)NC(CC1CCCC1)NS2(=O)=O (centres undefined) [Cyclopenthiazide] | 0.375 ± 0.011 |
| CC1(C)NC(=O)N(c2ccc([N+](=O)[O-])c(C(F)(F)F)c2)C1=O [Nilutamide] | 0.396 ± 0.013 |
| CC(=O)O[C@H]1C[C@@H]2CC[C@@H]3[C@H](CC[C@@]4(C)[C@H]3C[C@H]([N+]3(C)CCCCC3)[C@@H]4OC(C)=O)[C@@]2(C)C[C@@H]1N1CCCCC1 [Vecuronium bromide] | 0.396 ± 0.0098 |
| Clc1ccc(C(Cn2ccnc2)OCc2csc3c(Cl)cccc23)c(Cl)c1 (centres undefined) [Sertaconazole nitrate] | 0.12 ± 0.024 |
| Cn1c(=O)c2c(ncn2C)n(C)c1=O [Caffeine] | 0.412 ± 0.0085 |
| C[N+]1(C)CCC(OC(=O)C(O)(c2ccccc2)C2CCCC2)C1 (centres undefined) [Glycopyrrolate] | 0.408 ± 0.0092 |
| Clc1cccc(Cl)c1NC1=NCCN1 [Clonidine hydrochloride] | 0.407 ± 0.013 |
| Cc1cc(O)c(C(=O)N[C@@H](C(=O)N[C@@H]2C(=O)N3C(C(=O)O)=C(CSc4nnnn4C)CS[C@H]23)c2ccc(O)cc2)cn1 [Cefpiramide] | 0.419 ± 0.016 |
| C#C[C@]1(O)CC[C@H]2[C@@H]3CCC4=C(CCC(=O)C4)[C@H]3CC[C@@]21C [Norethynodrel] | 0.399 ± 0.0064 |
| Nc1ccc(O)c(C(=O)O)c1 [Mesalamine] | 0.416 ± 0.0084 |
| CSc1ccc2c(c1)C(N1CCN(C)CC1)Cc1ccccc1S2 (centres undefined) [Methiothepin maleate] | 0.293 ± 0.21 |
| N[C@@H]1CONC1=O [D-cycloserine] | 0.0455 ± 0.00047 |
| Clc1ccc(COC(Cn2ccnc2)c2ccc(Cl)cc2Cl)c(Cl)c1 (centres undefined) [Miconazole] | 0.051 ± 0.0039 |
| CC(C)OC(=O)CCC/C=C\C[C@@H]1[C@@H](CC[C@@H](O)CCc2ccccc2)[C@H](O)C[C@@H]1O [Latanoprost] | 0.314 ± 0.037 |
| CC(NCCc1ccc(O)cc1)C(O)c1ccc(O)cc1 (centres undefined) [Ritodrine hydrochloride] | 0.408 ± 0.0081 |
